Compound activity: PubChem BioAssay, National Center for Advancing Translational Sciences (NCATS)
Sampled rows, rich in hits. Any-hit rate of the full collection: about 19%.
DT40 TDP1 no CPT = qHTS for Inhibitors of human tyrosyl-DNA phosphodiesterase 1 (TDP1): qHTS in cells in absence of CPT | DT40 Tdp1-/- hTDP1 cells, no CPT, ATP luminescence, 48 h | Potency, µM (top dose mostly 46.2 µM), inactives show top-dose activity change, negative = growth inhibition, usual class: inhibitors | 420,000 compounds, 15% hits | AID 686978, 2013; also: potency is read from the fitted curve at half-maximal effect; nearly all actives have a fitted effect of over 55% in size
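Cells were dispensed at 400 per well, compounds added by pin tool, plates incubated ≥48 hr at 37 °C, then CellTiter-Glo added for 30 min at room temperature before luminescence reading. Line: DT40 Tdp1-/- complemented with hTDP1; camptothecin omitted.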
HT1080 IDH1KD tx = qHTS for induction of synthetic lethality in tumor cells producing 2HG: qHTS for the HT-1080-IDH1KD cell line; HT-1080 IDH1 knockdown viability, ATP luminescence, 48 h; 360,000 compounds, 2% hits; Potency, µM (titrated, usually from 46.1 µM), for inactives: at the highest dose activity, negative = toxicity, hits mostly cytotoxic; AID 686971, 2013;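 also: potency is read from the fitted curve at half-maximal effect; 0% = DMSO wells and -100% = cell-free medium wells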
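Luminescent ATP read-out (CellTiter-Glo, 10 min at room temperature) after 48 h compound exposure at 37 °C gave viability of IDH1-knockdown HT-1080 cells. Activity was normalised to DMSO and cell-free wells, then fitted as concentration-response curves.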
TDP1 cell CPT = qHTS for Inhibitors of human tyrosyl-DNA phosphodiesterase 1 (TDP1): qHTS in cells in presence of CPT; Potency, µM (highest dose often 46.2 µM), inactives show top-dose activity change, negative = growth inhibition, most hits filed as inhibitors; chicken DT40 Tdp1-/-;hTDP1 cells + 20 nM CPT, ATP luminescence, 48 h; 420,000 compounds, 12% hits; also: potency is read from the fitted curve at half-maximal effect; nearly all actives have a fitted effect of over 55% in size
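Chicken DT40 Tdp1-/- cells stably complemented with human TDP1 were seeded at 400 cells/well in medium containing 20 nM camptothecin, exposed to pin-transferred compounds, and grown at 37 °C for at least 48 hr. Viability was read as ATP luminescence.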
HT1080-NT tox = qHTS for induction of synthetic lethality in tumor cells producing 2HG: qHTS for the HT-1080-NT fibrosarcoma cell line. 360,000 compounds, 1.6% hits. Potency, µM (doses to about 46.1 µM), for the others: top-dose activity, negative = less viability, hits mostly cytotoxic. HT-1080-NT fibrosarcoma viability, CellTiter-Glo ATP luminescence, 48 h;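 also: NT is the 2HG producing partner of a matched IDH1 knockdown line; potency is read from the fitted curve at half-maximal effect; 0% = DMSO-treated cells and -100% = media-only wells without cells; nearly all actives have a fitted effect of over 55% in size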
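Viability by CellTiter-Glo luminescence after 48 h compound exposure at 37C of HT-1080-NT cells (750/well, RPMI, 5% FBS). % activity scaled between DMSO wells and medium-only wells, then curve-fitted and categorized by curve class.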
IL-1B inflam inh = qHTS for Inhibitors of Inflammasome Signaling: IL-1-beta AlphaLISA Primary Screen; activity change, % at 57.5 µM; AID 743279, 2014; 360,000 compounds, 4.7% hits; THP-1 LPS/ATP IL-1B secretion, AlphaLISA, 16 h; hits give low values; in the data active = activity change below about -50%; inconclusive = mostly about -30% to -49%
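THP-1 cells pretreated 1 hr with compounds (up to 57.5 uM final), then stimulated with LPS (250 ng/mL final) plus ATP (1.25 mM final); secreted IL-1B measured by AlphaLISA after 16 hr, decreased signal indicating inhibition.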
* hit, by the source's call; u = inconclusive; x = no result given; [ ] = remark or other dose. Unless noted, calls follow the shape of the dose curve; as a rule, active = well fitted curve in the direction sought with a large enough effect; inconclusive = small, poorly fitted or top-dose-only effect, or another doubt; inactive = no such curve, though single readings can be large; an effect the other way counts as inactive or inconclusive. Unless noted, % is scaled to controls: 0 for no effect and ±100 for the full control effect.

SMILES	DT40 TDP1 no CPT	HT1080 IDH1KD tx	TDP1 cell CPT	HT1080-NT tox	IL-1B inflam inh
Cc1ccnc(NC(=O)c2ccc(S(=O)(=O)c3ccccc3)cc2)c1	u	0%	-5%	-4%	-8
Cc1cc(=O)oc2cc(NC(=O)C3CCCC3)ccc12	-12%	4%	-12%	16%	-30
COc1ccccc1/C=C1\SC(=S)N(CCC(=O)NCCCN2CCOCC2)C1=O	u	-9%	-4%	0%	-20
Nc1c(N(Cc2ccco2)C(=O)COc2ccccc2Cl)c(=O)[nH]c(=O)n1Cc1ccccc1	-18%	-4%	-6%	4%	4
Cc1cccc2cc(CN(Cc3cccs3)S(=O)(=O)c3ccc4c(c3)OCCO4)c(=O)[nH]c12	23µM*	-19%	u	-2%	-8
O=C(CSc1nc2c([nH]c3ccccc32)c(=O)n1-c1ccc(Cl)cc1)N1CCOCC1	1%	x	5%	x	x
CCOC(=O)C1(CCOc2ccccc2)CCN(Cc2ccc3c(c2)OCCO3)CC1	u	u	u	18µM*	-88*
CCSc1n[nH]c(=O)[nH]c1=O	3%	-3%	-9%	1%	17
O=c1c2ccccc2nc(/C=C/c2ccc(Br)cc2)n1CCCO	21µM*	u	23µM*	-28%	u
CCOCCCNC(=O)C1CCCN(S(=O)(=O)c2cccc3nsnc23)C1 (stereo not drawn)	-17%	7%	13%	13%	13
COc1ccc(CN2C(=O)C(CC(=O)NC3CC3)CC(C(=O)N(C)C)=C2C)cc1 (stereo not drawn)	-6%	-1%	-8%	0%	6
CN(C(=O)COc1ccccc1C(=O)NCCOc1ccccc1)c1ccccc1	2.3µM*	u	2.3µM*	21µM*	-97*
O.O.O.O.O.O.O.O=S(=O)([O-])[O-].[Co+2]	-17%	x	-23%	x	x
C[C@@]12CCC=C[C@H]1[C@H](c1ccc(F)c(/C=C/c3ccccc3)c1)N(Cc1ccccc1)C2=O	16µM*	-10%	u	-18%	7
COc1cc(CNc2ccc(N3CCN(C(C)=O)CC3)cc2)ccc1OCc1ccc(F)cc1	16µM*	u	u	23µM*	-19
O=C(NC(C(=O)c1ccccc1)N1CCCCCC1)c1ccco1 (stereo not drawn)	21µM*	15%	23µM*	13%	0
CC(=O)NCC(=O)NCC1Cc2cc(C)cc(-c3ccccn3)c2O1 (stereo not drawn)	2%	x	6%[9.04 µM]	x	x
CC(OC(=O)c1cc(=O)c2cc(Cl)ccc2o1)C(=O)N1CCCC1 (stereo not drawn)	-8%	15%	-9%	13%	14
Cc1ccc(Oc2nc3ccccn3c(=O)c2/C=C(\C#N)c2nc3ccccc3s2)c(C)c1	4.1µM*	x	12µM*	x	x
CCSC1(SCC)N=C(N)C2(C#N)C(c3ccc(OC)c(OC)c3OC)C12C#N (stereo not drawn)	8.2µM*	u	6.5µM*	u	-115*
COc1cc(C2C3=C(CC(C)(C)CC3=O)OC(N)=C2[N+](=O)[O-])ccc1O (stereo not drawn)	u	6%	u	7%	-16
CC(C)NC(=O)N1CC2(CCN(S(=O)(=O)c3ccccc3)CC2)C1	18%	x	-1%	x	x
O=C(NCc1ccc(Cl)cc1)C1CCN(S(=O)(=O)c2ccc3c(c2)CCCN3C(=O)C2CCC2)CC1	21µM*	x	16µM*	x	x
COc1ccc(C(=O)/C=C/Nc2ccc([N+](=O)[O-])cc2)cc1	-2%	5%	-7%	9%	-12
CCN(CC(=O)NC(C)(C)C)C(=O)c1cccc(S(=O)(=O)N2CC3(C)CC2CC(C)(C)C3)c1 (stereo not drawn)	u	-2%	u	-2%	24
SMILES	DT40 TDP1 no CPT	HT1080 IDH1KD tx	TDP1 cell CPT	HT1080-NT tox	IL-1B inflam inh
CC(C)CC(=O)Nc1ccc(C(=O)COc2ccc(-c3nnco3)cc2)cc1	23µM*	0%	u	-7%	-13
CCOC(=O)c1c(-c2ccc(C)cc2)csc1/N=C/N(C)C	u	-4%	u	-6%	-11
N#C/C(=C\c1ccc(-c2nc3ccccc3s2)o1)C(N)=O	18µM*	-2%	u	-16%	23
Fc1cccc(Cl)c1C1Nc2cccc3cccc(c23)N1	21µM*	-3%	23µM*	-1%	-5
CCCCCCCCCCn1c2c(c(=N)c3c1CCC3)CCC2	0.029µM*	u	0.26µM*	1µM*	-96*
COc1ccc(NC(=O)c2cc3c(=O)n(C)c4ccccc4c3s2)cc1Cl	u	x	4%	x	x
CCCCN1C(=O)C(CC(=O)NCc2ccco2)CC(C(=O)N(C(C)C)C(C)C)=C1C (stereo not drawn)	-1%	13%	0%	17%	u
CC1=C(C)CS(=O)N(S(=O)(=O)c2ccc(Cl)cc2)C1 (stereo not drawn)	2.3µM*	u	3.7µM*	u	-93*
CCOc1ccc(NC(=S)/C(=C(\[O-])c2ccc(C)c([N+](=O)[O-])c2)[n+]2ccccc2)cc1	15µM*	1%	u	4%	13
O=C(c1ccncc1)N1CCC[C@@]2(CCN(Cc3ccncc3)C2)C1	-6%	x	u	x	x
CSc1nc(N)nc(SCC(=O)C23CC4CC(CC(C4)C2)C3)c1C#N	18µM*	u	u	u	-21
C[C@@H](CCCCC(=O)Nc1ccc(C(F)(F)F)cc1)NCCc1cnc[nH]1	-29%	x	-6%	x	x
CCS(=O)(=O)Nc1cc(C(=O)N2CCCN(C=O)CC2)c2c(c1)nc(-c1ccccc1)n2C	-4%	x	4%	x	x
NC(=O)Cn1c(=O)n(Cc2ccccc2)c(=O)c2cccnc21	-1%	5%	-2%	11%	12
Cc1cc(OCCCCCNCCO)ccc1Cl	16µM*	u	15µM*	2%[9.24 µM]	-18
CC1CCc2c(sc3nc(CN4CCN(S(=O)(=O)c5ccccc5[N+](=O)[O-])CC4)[nH]c(=O)c23)C1 (stereo not drawn)	u	1%	u	8%	u
O=C1CCCC[C@@H](O)[C@H](O)C[C@H](c2ccccc2)O1	-19%	3%	-2%	8%	41
CCOC(=O)C1=C(N)Oc2ccc3ccccc3c2C1c1ccc(O)c(OC)c1 (stereo not drawn)	u	u	-9%	21µM*	-17
